According to the supplement of paper PMC13380429:
A number with no mark means an inactive call.

Test system: Vero E6 infected with SARS-CoV-2
Assay: inhibition of SARS-CoV-2 cytopathic effect; higher = more antiviral protection, active = above 15
Details: 10000 nM; 48 h

| Structure (SMILES) | inhibition of SARS-CoV-2 cytopathic effect |
| --- | --- |
| Cn1cc(C(F)(F)F)nc1-c1ccc(OCC(O)CNCCOc2ccc(O)c(C(N)=O)c2)cc1 (stereo not given) | 1.34% |
| CC(C)C[C@H](NC(=O)[C@@H](Cc1c[nH]c2ccccc12)NC(=O)[C@H](Cc1ccc(O)cc1)NC(=O)[C@H](CO)NC(=O)[C@H](Cc1c[nH]c2ccccc12)NC(=O)[C@H](Cc1c[nH]cn1)NC(=O)[C@@H]1CCC(=O)N1)C(=O)N[C@@H](CCCNC(=N)N)C(=O)N1CCC[C@H]1C(=O)NCC(N)=O [triptorelin] | 0.84% |
| CC(=O)Nc1ccc(S(=O)(=O)c2ccc(NC(C)=O)cc2)cc1 [acedapsone] | 5.34% |
| CC(C(=O)O)c1ccc2c(c1)CC(=O)c1ccccc1S2 (stereo not given) [zaltoprofen] | 1.17% |
| CC(C)CN(C[C@@H](O)[C@H](Cc1ccccc1)NC(=O)O[C@H]1CCOC1)S(=O)(=O)c1ccc(N)cc1 [amprenavir] | -0.72% |
| CCc1cc2c(s1)-n1c(C)nnc1CN=C2c1ccccc1Cl [etizolam] | 2.75% |
| CN(C)CCN1C(=O)c2cccc3cc(NC(N)=O)cc(c23)C1=O [unbs-5162] | -2.03% |
| COc1ccc(-c2cc(=O)c3c(OC)c(OC)c(OC)c(OC)c3o2)cc1OC [nobiletin] | -0.29% |
| CC(=O)c1ccc2c(c1)N(CCCN1CCC(CCO)CC1)c1ccccc1S2 [piperacetazine] | 3.14% |
| Cc1nnc(C(=O)NC(C)(C)c2nc(C(=O)NCc3ccc(F)cc3)c(O)c(=O)n2C)o1 [raltegravir] | 1.12% |
| O[C@@H]1CO[C@H]2[C@@H]1OC[C@@H]2O [isosorbide] | 3.05% |
| O=C1c2ccccc2CCC1CNCCc1ccc(O)cc1 (stereo not given) | -0.46% |
| COCC(=O)Nc1c(I)c(C(=O)NCC(O)CO)c(I)c(C(=O)N(C)CC(O)CO)c1I (stereo not given) [iopromide] | 0.66% |
| Clc1ccccc1CNC[C@H]1CC[C@H](CNCc2ccccc2Cl)CC1 | 16.4% (active) |
| CC[n+]1c(-c2ccccc2)c2cc(N)ccc2c2ccc(N)cc21 [homidium] | 6.13% |
| Cc1ccc(O)c(N=Nc2ccccc2)n1 | 3.77% |
| CCCCn1c(-c2ccccc2)nc(-c2ccccc2)c1CN(Cc1ccc2c(c1)OCO2)Cc1ccc2c(c1)OCO2 | 5.96% |
| COc1cc2cc(c1Cl)N(C)C(=O)C[C@H](OC(=O)C(C)C)[C@]1(C)O[C@@H]1[C@H](C)[C@@H]1C[C@@](O)(NC(=O)O1)[C@H](OC)/C=C/C=C(\C)C2 [ansamitocin-p-3] | 0.75% |
| Cc1ccc(-c2cn3c4c(sc3n2)CCCC4)cc1 [pifithrin-cyclic] | 0.74% |
| C#Cc1cccc(Nc2ncnc3cc(OCCOC)c(OCCO)cc23)c1 | -8.66% |

| Structure (SMILES) | inhibition of SARS-CoV-2 cytopathic effect |
| --- | --- |
| CN1C[C@H](C(=O)N[C@]2(C)O[C@@]3(O)[C@@H]4CCCN4C(=O)[C@H](Cc4ccccc4)N3C2=O)C[C@@H]2c3cccc4[nH]cc(c34)C[C@H]21 [dihydroergotamine] | 2.88% |
| CNC(=O)[C@H]1O[C@@H](n2cnc3c(NCc4cccc(I)c4)nc(Cl)nc32)[C@H](O)[C@@H]1O | 0.99% |
| CCCCC(CC)CCC(CC(C)C)OS(=O)(=O)O (stereo not given) [sodium-tetradecyl-sulfate] | 3.12% |
| CCc1nn(CCCN2CCN(c3cccc(Cl)c3)CC2)c(=O)n1CCOc1ccccc1 [nefazodone] | -2.21% |
| CCCS(=O)(=O)Nc1ccc(F)c(C(=O)c2c[nH]c3ncc(-c4ccc(Cl)cc4)cc23)c1F [vemurafenib] | 4.29% |
| N[C@H](C(=O)O)c1cc(O)no1 [ibotenic-acid] | -0.16% |
| O=[N+]([O-])/N=C1\NCCN1Cc1ccc(Cl)nc1 [imidacloprid] | 3.01% |
| Cc1nc(Nc2ncc(C(=O)Nc3c(C)cccc3Cl)s2)cc(N2CCN(CCO)CC2)n1 [dasatinib] | -11.6% |
| CCOP(=S)(OCC)Oc1ccc2c(C)c(Cl)c(=O)oc2c1 [coumophos] | -0.05% |
| O=C1NC(=O)C(c2cnc3ccccn23)=C1c1cn2c3c(cc(F)cc13)CN(C(=O)N1CCCCC1)CC2 | 14.8% |
| CCOC(=O)C(=O)Nc1cccc(OC)c1C(N)=O | -0.82% |
| Cc1cc(OI)c(C(C)C)cc1-c1cc(C(C)C)c(OI)cc1C [thymol-iodide] | -2.32% |
| Nc1n[nH]c2nc3ccccc3nc12 [CDK1-5-inhibitor] | -3.33% |
| CC(C)(C)c1cc(NC(=O)Nc2ccc(-c3cn4c(n3)sc3cc(OCCN5CCOCC5)ccc34)cc2)no1 [quizartinib] | -4.89% |
| COc1cc(NS(=O)(=O)c2ccc(N)cc2)nc(OC)n1 [sulphadimethoxine] | -0.74% |
| NC(=O)c1ncn([C@@H]2O[C@H](CO)[C@@H](O)[C@H]2O)n1 [ribavirin] | 4.23% |
| Cc1nc(Nc2ccc(F)cc2)nc(N2CCc3ccccc3C2C)c1C (stereo not given) [revaprazan] | 1.72% |
| CN1CCCC(n2nc(Cc3ccc(Cl)cc3)c3ccccc3c2=O)CC1 (stereo not given) [azelastine] | -3.03% |
| O=C1N=C2SCCN2C(=O)C1Cc1ccc(Cl)cc1 (stereo not given) [nuclomedone] | -2.17% |
| CO[C@@]12[C@H](COC(N)=O)C3=C(C(=O)C(C)=C(N)C3=O)N1C[C@@H]1N[C@@H]12 [mitomycin-C] | -5.17% |
